# Test results reported in the supplement of paper PMC6555819.
# Legend:
# Experiment in all cases: PBM binding z-score (relative to random genomic background probes); higher = stronger binding; sequences stand for … in GC…GCGATTGACAGCGTAGAATGAAGG
# [1] = system: RARb homodimer (NR concentration 270 nM)
# Outline: (§1)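 On custom Agilent 4×180K arrays, double-stranded probes with 34-nt variable regions carried direct-repeat seeds, single-nucleotide variants, half-site ablations or random human genomic background. Ligand-free nuclear receptor dimers were applied for 1 h, and binding was read with antibodies against each partner (one per run). Binding z-scores come from regression-normalized fluorescence, with the random background probes as reference.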
# [2] = system: RARg:RXRa (NR concentration 270 nM, RXRa partner concentration 90 nM)
# Outline: as §1
# [3] = system: RARg homodimer (NR concentration 270 nM)
# Outline: as §1
# [4] = system: RXRa DBDmut IVT, anti-RXR (DBD mutation: RXRa K156A/R161A, NR concentration 90 nM)
# Outline: as §1
# [5] = system: RXRa homodimer (NR concentration 180 nM)
# Outline: as §1
# [6] = system: THRa:RXRa (NR concentration 90 nM, RXRa partner concentration 90 nM)
# Outline: as §1
# [7] = system: THRa homodimer (NR concentration 90 nM)
# Outline: as §1
# [8] = system: VDR homodimer (NR concentration 270 nM)
# Outline: as §1
Sequence,PBM binding z-score [1],PBM binding z-score [2],PBM binding z-score [3],PBM binding z-score [4],PBM binding z-score [5],PBM binding z-score [6],PBM binding z-score [7],PBM binding z-score [8]
CGTCCAATGTCAGCAGGTCAGTGAAAGCGACGTG,2.76,2.04,2.59,0.442,0.9,1.31,0.239,0.584
GCTAGTTGGTTAGTAAAAGGTCACACACCGGTCG,4.86,4.87,4.08,0.675,5.33,3.66,2.08,1.85
AGTAGCAGGCCAAGTTTGGGTCACTCAAACAAAG,2.22,2.3,1.7,-0.435,0.67,2.62,1.08,0.19
TCGAGTAGGTAAGGGGCATTCAGAATGGCGTCGA,0.551,-0.117,-0.0823,-0.0222,0.0821,-0.336,-0.325,0.178
GCATATAGGTAATACAAGCTGAAAGTCCGATTGT,-0.29,0.165,0.41,0.344,0.524,-0.299,-0.467,-0.000967
TTACCAAGGTGAGCTGTGGTCGTTGATCCAACTC,0.173,0.108,-0.154,-0.592,0.152,1.78,-0.136,-0.783
CCTACTGGGGCATAAGGTTACCATAAGCCAGCCC,1.86,1.78,1.29,-0.346,1.17,2.05,0.894,-0.339
AGAACGAGGGCAATGAGGTGATAGCACGGGTGGC,1.58,1.49,1.52,1.37,1.04,2.46,0.988,1.57
TCTTGTAGATCAAACAGGTTAAGAAAGCCTGAGT,0.167,0.214,0.186,0.683,0.587,0.607,-0.548,0.0762
TCTATTGGTTGAAGGGCAACCGACGAGTCCGTTT,1.17,0.455,0.586,1.37,0.744,0.279,0.101,1.24
CCTCCTAGGTCATGGTCAGCTAATCTACAGTATG,3.55,3.91,4.49,1.04,2.93,3.09,1.92,0.641
CCGACTGGGGCAGAAAGGTTACTATACCATCCGG,1.91,1.26,1.23,-0.158,1.3,0.534,-0.377,-0.181
CCGTCTGGGGCAAAGGTTACCATACTCAGTACGA,2.21,3.55,1.87,0.589,3.51,1.74,-0.0764,-0.106
CCGACTGGGGCGAGGTTACCATAACGCACAGCCA,0.887,0.854,0.545,-0.326,1.39,1.55,0.408,0.294
GCGACTGGGGCAAAGCAGGTTTCCATAAGGTTGG,-0.0206,-0.174,-0.133,0.157,-0.342,1.21,-0.028,-0.34
CGTCAAAGTTCAAGGTAACGAAACAGAAAGCAGC,3.67,5.6,6.29,4.46,5.13,2.9,0.933,2.99
ATCTCTAGGTAACCACGTTCAGTGAATGCCGAAC,0.366,0.142,0.288,-0.101,0.112,0.672,0.721,0.344
TAGCCTAGGTAAGATCGGGCCAGTATACGCTATA,-0.638,-0.26,-0.321,-1.17,-0.364,1.37,-0.927,-0.857
TCTCGGAGGACACGTAGGTCAGAGCTTTCCAGAG,2.65,2.17,2.67,0.656,1.04,2.44,0.686,0.567
ATCTCTAGGTAAAGATCGTTCAGTGAATGCAAAT,0.111,0.0557,0.231,-0.238,-0.178,0.22,-0.0507,0.139
TCATATAGGTAAATGCTAGGTTAAAGTCCGATCT,0.967,0.772,0.598,1.74,0.914,1.35,0.664,0.441
TAGCCTAGGACATTCAGGGGCCAGTATAGAAAGC,0.77,0.352,0.546,-0.698,-0.1,0.588,-0.132,-0.236
CCTACTGGGCCACGAAAGGTCTTTGATTCAGTGA,1.03,0.285,0.261,-0.372,0.067,1.06,-0.141,-0.432
TATACAGGGTCAAAGGACAGAGTACGAATGTCGA,3.47,5.29,5.03,3.17,6.26,3.7,1.21,2.76
ATCGAAAGGTCTACGAGGTGAGTATACACCGTTT,1.01,1.32,1.56,-0.0758,1.11,2.26,0.606,0.124
TCTATTAGTTTAAGGGCAACCGACGAGTCCGTTT,2.12,0.831,1.17,1.94,0.958,2.69,2.56,2.78
ATGCCAAGGTGATCGTGAGGTCGTTGATACTAAC,1.42,2.12,0.718,0.41,1.52,3.54,2.25,2.53
AGTCAAAGTTCACTAGCTAACGTAAGATTCAGCT,3.22,4.66,5.41,4.14,3.53,1.4,-0.145,3.78
